Compound activity: PubChem, Broad Institute
An excerpt weighted towards active compounds, which were near 3.7% of everything screened.
MITF act – MITF TRPM1 promoter activation in melanoma cells; SK-MEL-5 TRPM1-promoter luciferase, 24 h; % of positive control, neutral wells = 0; 300,000 compounds, 0.75% hits; activation, % at 12.5 µM;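 active = mean activation of at least 80% with every replicate also reaching 80%; inconclusive = mean reaches 80% but some replicate falls short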
AF4-AF9 inh – blocks AF4 peptide binding to human AF9. AlphaScreen, biotin-AF4 peptide binding to FLAG-AF9. inhibition, % at 10 µM. 350,000 compounds, 0.47% hits. AID 651704;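 active = every replicate reaching a set inhibition limit, whatever the replicate mean, cut at about 25% in these data; inconclusive = mean inhibition reaches that limit but some replicates miss it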
Target sequence (P42568 whole entry, looked up): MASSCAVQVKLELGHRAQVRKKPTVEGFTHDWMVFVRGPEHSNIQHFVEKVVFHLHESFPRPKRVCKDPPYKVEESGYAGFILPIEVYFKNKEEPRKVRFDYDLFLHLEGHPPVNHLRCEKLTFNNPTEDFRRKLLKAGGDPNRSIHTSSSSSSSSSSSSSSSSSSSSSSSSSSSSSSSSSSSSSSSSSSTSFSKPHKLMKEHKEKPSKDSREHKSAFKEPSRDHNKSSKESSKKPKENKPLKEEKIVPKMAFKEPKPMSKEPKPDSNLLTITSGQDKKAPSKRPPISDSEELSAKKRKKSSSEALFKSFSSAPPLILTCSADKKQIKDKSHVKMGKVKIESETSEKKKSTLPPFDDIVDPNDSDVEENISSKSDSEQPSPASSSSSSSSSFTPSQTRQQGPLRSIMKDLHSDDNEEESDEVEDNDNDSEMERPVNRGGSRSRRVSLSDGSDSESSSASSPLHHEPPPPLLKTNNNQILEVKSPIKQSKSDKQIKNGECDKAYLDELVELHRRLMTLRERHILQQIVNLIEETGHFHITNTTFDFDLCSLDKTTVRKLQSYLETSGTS
Wnt act – Wnt/beta-catenin pathway activation; Wnt/beta-catenin reporter cell assay, activator, plate reader; activation, % at 9.35 µM; 300,000 compounds, 1.2% hits; AID 743398; in the data active = activation above about 30%, passing the limit was not always enough; inconclusive = no clear call, values can overlap the other calls
esBAF inh – inhibitors of esBAF chromatin remodeling in mouse ES cells | Bmi1-luciferase knock-in reporter, 24 h; 100% = twice the neutral-well signal | reporter increase, % at 12.5 µM | 350,000 compounds, 2% hits | AID 602393; in the data active = activation above about 40%; inconclusive = no clear call, values can overlap the other calls;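 note: a rise in the Bmi1 reporter signal indicates esBAF inhibition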
Ecoli rRNA inh – inhibits bacterial ribosomal RNA function over humanized ribosomes | E. coli WT GFP vs humanized-ribosome RFP mutants, fluorescence, 24 h; hits give low values; DMSO median 0, no signal -100 | GFP signal change (wild-type ribosome), % (concentration not given with the values) | 350,000 compounds, 1.6% hits;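 active = significant combined selectivity score with lowered wild-type GFP, culture density cut under 30%, mutant RFP and density less affected; inactive = any of these conditions unmet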
Of the large screens only hits and unclear results are named; the others gave an inactive call.

Cc1ccc(N/N=C(\C#N)C(N)=S)c(C)c1	none (no result: AF4-AF9 inh, Wnt act, esBAF inh, Ecoli rRNA inh)
COc1ccc(NC(=O)Nc2ccc3nonc3c2)cc1	Wnt act 39 (no result: MITF act, esBAF inh)
CC(C)CNC(=O)CN(c1ccccc1)S(=O)(=O)c1ccccc1[N+](=O)[O-]	none
CC1=C(C(=O)OC2CCCCCCC2)C(c2cccc(O)c2)NC(=O)N1 (stereo not drawn)	Ecoli rRNA inh -33 (no result: esBAF inh)
COc1ccc2c3c(n(C)c2c1)[C@@H](CO)N(C(=O)C1CCOCC1)CC31CN(Cc2cccc(F)c2)C1	none (no result: MITF act, Wnt act, esBAF inh)
Cc1nc(NC(=O)c2ccc3c(c2)OCO3)ccc1Br	MITF act 129 (no result: esBAF inh)
COc1ccc(-c2cccc([C@H]3[C@@H]4C=CC[C@@H](C)[C@@H]4C(=O)N3Cc3ccccc3)c2)cc1	none
O=C(/C=C/Nc1ccccc1O)c1ccco1	Wnt act 52 (no result: esBAF inh)
O=C(NC(=S)Nc1cccc(NC(=S)NC(=O)c2ccccc2)c1)c1ccccc1	esBAF inh 66
Cc1nnc(NC(=O)CSc2nc3ccccc3[nH]2)s1	none (no result: esBAF inh)
COc1ccc(CC(=O)Nc2nc(-c3ccc(OC)c(OC)c3)cs2)cc1OC	none
O=C(C[C@@H]1CC[C@@H]2[C@H](COC[C@H](O)CN2Cc2cccc(F)c2)O1)NCc1cccc(F)c1	none (no result: MITF act, Wnt act)
COc1ccc(CCNC(=O)c2cccn2C)cc1	esBAF inh 50.1
O=C(CSCc1nc2c(nnn2Cc2ccc(F)cc2)c(=O)[nH]1)Nc1c(Cl)cc(Cl)cc1Cl	none (no result: esBAF inh, Ecoli rRNA inh)
COc1ccc(C(=O)O/N=C(\N)c2ccc(Cl)cc2)cc1	MITF act 89, Wnt act 37, esBAF inh inconclusive
Cc1ccc(S(=O)(=O)C(C#N)c2nc3ccccc3nc2N2CCC(C)CC2)cc1 (stereo not drawn)	MITF act inconclusive (no result: AF4-AF9 inh, Ecoli rRNA inh)
CCNC(=O)C[C@@H]1CC[C@H]2[C@@H](COC[C@@H](O)CN2C(=O)C2CCOCC2)O1	none (no result: MITF act, Wnt act)
CC(=O)c1cccc(NC(=O)CSc2nc(=O)n(Cc3ccccn3)c3c2CCC3)c1	none
O=C(Nc1ccc2c(c1)CCCN2C(=O)c1ccccc1)c1ccccc1	esBAF inh 46
CCCN1C[C@H](C)[C@@H](OC)CN(C)C(=O)c2ccc(NC(=O)c3cccc(F)c3)cc2OC[C@H]1C	AF4-AF9 inh 45 (no result: MITF act, Wnt act)
COc1ccc(CCNC(=O)CSc2nc3ccsc3c(=O)n2Cc2ccccn2)cc1OC	esBAF inh 43 (no result: MITF act)
CO[C@@H]1CN(C)C(=O)c2ccc(NS(=O)(=O)c3cccc(Cl)c3)cc2OC[C@@H](C)NC[C@@H]1C	none (no result: MITF act, Wnt act)
O=C(CC1CCCC1)N[C@@H](Cc1cccnc1)C(=O)N1CCC[C@H]1C(=O)NC1CCCC1	none (no result: MITF act, AF4-AF9 inh, esBAF inh)
COc1ccc(CC(=O)Nc2cccc(S(=O)(=O)N3CCCCC3)c2)cc1	AF4-AF9 inh inconclusive
O=C(/C=C/c1ccc(Cl)cc1Cl)NC(=S)Nc1ccccn1	none (no result: AF4-AF9 inh, Wnt act, Ecoli rRNA inh)
O=C(c1cc(-c2cccc(Cl)c2)on1)N1CCCC1	Wnt act 40
Cc1ccccc1CN1CCc2c(OCC(=O)N3CCCCC3)cccc2C1=O	Ecoli rRNA inh -25 (no result: esBAF inh)
Cc1nn(C(C)(C)C)c(C)c1/C=N/OC(=O)Nc1ccc(Cl)cc1	Ecoli rRNA inh -26.6 (no result: MITF act, AF4-AF9 inh, esBAF inh)
COc1ccccc1C(=O)N1CCN(C(=O)c2oc3c(C)c(C)ccc3c2C)CC1	none (no result: MITF act)
C[C@H](CO)N1C[C@H](C)[C@H](CN(C)C(=O)Nc2ccc3c(c2)OCO3)Oc2ccc(NS(=O)(=O)c3cccs3)cc2C1=O	none (no result: MITF act, Wnt act)
CC(=O)c1ccc(N2Cc3ccccc3C2=NC(=O)c2cccs2)cc1	MITF act 94, Wnt act inconclusive (no result: AF4-AF9 inh, Ecoli rRNA inh)
O=C(CCCCl)Nc1nc(-c2ccc3c(c2)OCCO3)cs1	MITF act 88
Cc1ccc(Sc2ccc(CN3CCCC3)cc2[N+](=O)[O-])cc1	AF4-AF9 inh 31
COc1ccc(/C=C/C(=O)c2ccccn2)cc1	Wnt act 75 (no result: esBAF inh)
COc1ccc2c3c(n(C)c2c1)[C@H](CO)N(C(=O)C1CCCC1)CC31CCN(Cc2cccc(F)c2)CC1	AF4-AF9 inh 26 (no result: MITF act, Wnt act, esBAF inh)
COc1cc(C(=O)Nc2nnc(S(=O)(=O)N3CCCCCC3)s2)cc(OC)c1OC	Ecoli rRNA inh -31
O=c1/c(=C\c2ccc(O)cc2)sc2n1C(c1ccccc1)C(c1ccccc1)=NN=2 (stereo not drawn)	none (no result: AF4-AF9 inh, Ecoli rRNA inh)
O=C(Nc1nc(-c2ccc3c(c2)OCCO3)cs1)C1CCCC1	MITF act 144, Wnt act 44, Ecoli rRNA inh -34 (no result: AF4-AF9 inh, esBAF inh)
COc1ccc(C=C(C(=O)O)c2ccc(OC)cc2)cc1	esBAF inh 52
C=CCn1c(C)csc1=Nc1ccc(C(C)=O)cc1	none (no result: esBAF inh)
Cc1ccc(S(=O)(=O)NNC(=O)Nc2cccc(F)c2)c(C)c1	none (no result: esBAF inh)
Cc1[nH]nc(Nc2ccc(C(C)C)cc2)c1[N+](=O)[O-]	MITF act 114, esBAF inh 93
N/C(=N\OC(=O)c1ccc(Br)o1)c1cccnc1	none (no result: esBAF inh)
CC1(C)C/C(=N\O)c2cc3c(nc2C1)CCCC3	none (no result: AF4-AF9 inh)
COc1cccc(NC(=S)N(Cc2ccc(Cl)cc2)Cc2ccc(C(=O)O)cc2)c1	Ecoli rRNA inh -32
Cc1ccc(S(=O)(=O)NCc2ccccc2)cc1C(=O)N1CC(C)CC(C)C1 (stereo not drawn)	none
COc1ccc(NC(=O)Nc2ccc3c(c2)C(=O)N([C@@H](C)CO)C[C@H](C)[C@@H](CN(C)Cc2ccncc2)O3)cc1	none (no result: MITF act, Wnt act)
CCOC(=O)N1CCN(CC(=O)Nc2sc(CC)cc2C(=O)c2ccc(OC)cc2)CC1	AF4-AF9 inh 27
O=C(Nc1ccn(-c2ccccc2)n1)c1ccccc1Br	Wnt act inconclusive, esBAF inh 69
COc1cccc(OCc2cc(C(=O)N(C)CCOc3ccc(C)cc3)no2)c1	esBAF inh 67
Cc1cc(C)nc(CCNC(=O)CC2C(=O)NCCN2Cc2ccc(F)cc2Cl)n1 (stereo not drawn)	none
Cc1nc2ccccn2c1-c1nnco1	none (no result: AF4-AF9 inh, Ecoli rRNA inh)
O=C(/C(=N/N=C/c1ccc(O)c(O)c1)c1ccccc1)c1ccccc1	AF4-AF9 inh 35 (no result: esBAF inh, Ecoli rRNA inh)
CCCCc1c(C)c2ccc(OCC(C)=O)cc2oc1=O	esBAF inh 63 (no result: AF4-AF9 inh, Ecoli rRNA inh)
COc1ccccc1CNC(=O)COc1ccccc1C(=O)c1cnn(-c2ccccc2)c1	MITF act 88.6, Wnt act 57.6, esBAF inh 75.3 (no result: Ecoli rRNA inh)
O=C(Nc1cccc([N+](=O)[O-])c1)Nc1ccc2c(c1)OCCO2	MITF act 90 (no result: esBAF inh)
Cc1ccc(S(=O)(=O)N[C@H]2CC[C@H](CCn3cc(C(C)C)nn3)O[C@@H]2CO)cc1	none (no result: MITF act, Wnt act)
COc1cccc(NC(=O)c2ccc(NC(=O)C(C)(C)C)cc2)c1	esBAF inh 66
COc1ccc(-c2c[n+](CC(=O)c3ccccc3)c3n2CCCCC3)cc1	Ecoli rRNA inh -49 (no result: esBAF inh)
COc1ccc2nc3sc(C(=O)NCCCN4CCc5ccccc5C4)cc3cc2c1	esBAF inh 73
COc1ccc(NC(=O)Nc2ccc3c(c2)C(=O)N([C@@H](C)CO)C[C@H](C)[C@H](CN(C)C(=O)NC2CCCCC2)OCCCC[C@@H](C)O3)cc1	none (no result: MITF act, Wnt act)
CC(NCc1ccc(S(N)(=O)=O)cc1)C(=O)Nc1cc([N+](=O)[O-])ccc1Cl (stereo not drawn)	Ecoli rRNA inh -21
CCOc1cc2c(c3c1C(c1ccccc1)N(S(=O)(=O)c1ccc(C)cc1)C3)C(=O)C=CC2=O (stereo not drawn)	none (no result: MITF act, Ecoli rRNA inh)
O=C(Oc1cccc2cccnc12)c1cccc(-n2cnnn2)c1	Wnt act 76.7 (no result: AF4-AF9 inh, Ecoli rRNA inh)
Cn1c2ccsc2c2ncn(Cc3ccc(F)cc3)c(=O)c21	none
C=CCC1(CC=C)CCCN1C(=O)C1CCC(=O)N(CCc2ccccc2)C1 (stereo not drawn)	MITF act 103
